According to PubChem BioAssay AID2314 (National Center for Advancing Translational Sciences (NCATS), 2010):
About 37,000 (12%) of roughly 300,000 compounds were called active. Many of the other results were omitted from the sample, so actives are more common in it than they were. Values without a mark were called inactive. No stated cut-off is given here; in the data, active means max response mostly above about 13% (no sharp cut-off); inactive means mostly below about 14%.

assay: Cycloheximide Counterscreen for Small Molecule Inhibitors of Shiga Toxin; details: cell reporter, cycloheximide protein synthesis inhibition counterscreen; stronger effect = higher value; further: read at 38.3 µM for the half of the compounds with a filed dose; 0% is about no effect

Which max response does the source give for Cc1ccc2[nH]c3c(=O)n(CC(=O)NCCc4ccc(Cl)cc4)ncc3c2c1 here?
The max response was 4.22%.

For Cc1ccc(N(C(=O)Cc2cccs2)C(C(=O)NCC2CCCO2)c2ccncc2)cc1 (stereo unspecified), which max response is on record?
The max response was 30.3% (active).

With CCN(CC)CCCNC(=O)CCc1ccccc1 as the molecule, how does the max response read?
The max response was 10.2%.

Which max response does the source give for Cc1ccc(NC(=O)c2csc3c2CCCC3)cc1 here?
The max response was 46.6% (active).

For CCC1(CC)C(=O)C2=C3C1[C@H](C(=O)OC)C=C(C(=O)OC)C[C@H]3[C@H]1C(=O)N(Cc3ccccc3)C(=O)[C@H]1[C@H]2C (stereo partly specified), which max response is on record?
Its max response is -3.02%.

Which max response does the source give for Cc1ccc(C(C)C)cc1OCC(=O)Nc1ccccc1N1CCCC1 here?
Its max response is -0.789%.

For COC(=O)c1ccc(/C=C2/C(=O)Oc3ccccc32)cc1, which max response is on record?
The max response was -4.87%.

With COc1cc(C(=O)NCc2ccncc2)cc(Br)c1OCc1ccccc1 as the molecule, how does the max response read?
Its max response is -7.17%.

With CCOCC(=O)Nc1sc2c(c1C(=O)OCC)CCCC2 as the molecule, how does the max response read?
The max response was -2.31%.

Which max response does the source give for COCCNc1ncnc2c1nc1n2CCCC1 here?
The max response was -3.81%.

With Cc1cc(C)n(S(=O)(=O)c2cccc([N+](=O)[O-])c2)n1 as the molecule, how does the max response read?
The max response was 0.92%.

For COCCn1c(=NC(=O)c2ccccc2[N+](=O)[O-])sc2cc(S(C)(=O)=O)ccc21, which max response is on record?
Its max response is 25.9% (active).

Which max response does the source give for COc1ccc(/C=N/n2nnnc2N)cc1OC here?
Its max response is 1.75%.

With Cc1ccccc1OCCC(=O)OCC(=O)NC(C)c1ccccc1 (stereo unspecified) as the molecule, how does the max response read?
The max response was 1.95%.

For CC1CCN(C(=O)C2CCN(S(=O)(=O)N3CCC4(CC3)OCCO4)CC2)CC1, which max response is on record?
The max response was 5.25%.

With O=C(/C=C/Nc1ccccc1OC(F)(F)F)C(F)(F)F as the molecule, how does the max response read?
Its max response is -2.95%.

With O=C(Nc1nc2ccc([N+](=O)[O-])cc2s1)c1ccncc1 as the molecule, how does the max response read?
Its max response is 23.5% (active).

For CN1CCN(S(=O)(=O)c2ccc(NC(=O)c3ccco3)cc2)CC1, which max response is on record?
The max response was 12%.

With COc1ccc(/C=N/Nc2nc3ccccc3o2)cc1OC as the molecule, how does the max response read?
Its max response is 32.2% (active).

Which max response does the source give for CC(=O)[O][Sn]([c]1ccccc1)([c]1ccccc1)[c]1ccccc1 here?
The max response was -16.7%.

For Clc1ccccc1-c1cc(COc2ccc3ccccc3c2)no1, which max response is on record?
The max response was 6.98%.

With Cc1ccc(S(=O)(=O)NC2CCCCCC2)cc1C(N)=O as the molecule, how does the max response read?
Its max response is -1.91%.

With Cc1ccc(NS(=O)(=O)c2ccc(-c3coc(C)n3)cc2)c(C)c1 as the molecule, how does the max response read?
The max response was 4.71%.

With COc1ccc(/C=N/Nc2ccccc2C(=O)O)cc1 as the molecule, how does the max response read?
Its max response is 38.9% (active).

For COC(=O)c1nc2n(n1)C(c1ccc([N+](=O)[O-])cc1)C(C(=O)Nc1ccc(Cl)cc1)=C(C)N2 (stereo unspecified), which max response is on record?
Its max response is -2.4%.

Which max response does the source give for CCOC(=O)c1c(S(=O)(=O)Nc2cccc(Cl)c2)c(C)n(C)c1C here?
Its max response is 5.3%.

With COc1ccccc1NC(=S)N1CCN(C(c2ccccc2)c2ccccc2)CC1 as the molecule, how does the max response read?
Its max response is -1.77%.

Which max response does the source give for CCOC(=O)C1CCN(C(=O)COc2cccc3ccccc23)CC1 here?
The max response was 21.6% (active).

For CCc1ccnc(NC(=O)Nc2ccc(OCc3ccccc3)cc2)c1, which max response is on record?
The max response was 4.28%.

For O=C(c1ccccc1)C(Cn1cncn1)C(Sc1ccccc1)c1ccccc1 (stereo unspecified), which max response is on record?
The max response was -6.69%.

For CCCCC1S/C(=N/N=C/c2cccs2)NC1=O (stereo unspecified), which max response is on record?
Its max response is -2.78%.

With CCCCCN(C(=O)CCC(=O)OCC(=O)NCc1ccc(OC)cc1)c1c(N)n(CCCC)c(=O)[nH]c1=O as the molecule, how does the max response read?
Its max response is -0.685%.

For CN(C)/C=C(\C=[N+](C)C)c1[nH]ncc1[N+](=O)[O-], which max response is on record?
Its max response is -6.11%.

For O=c1oc2cc(O)ccc2cc1-c1ccc(F)cc1, which max response is on record?
Its max response is 43.3% (active).

Which max response does the source give for COc1cccc(NC(=O)CC(c2ccc(OC(C)C)cc2)c2ccccc2OC)c1 (stereo unspecified) here?
The max response was 2.51%.

For Cc1cccc(C)c1NC(=S)N1CCCCCC1, which max response is on record?
The max response was -7.53%.

Which max response does the source give for CNC(=O)c1ccsc1NC(=O)c1ccc(S(=O)(=O)N2CCc3ccccc32)cc1 here?
The max response was -2.6%.

Which max response does the source give for CC1(C)CC(CC(=O)O)C(=O)O1 (stereo unspecified) here?
The max response was -0.893%.

Which max response does the source give for Cn1c(CCC(=O)OCC(=O)NCc2ccccc2Cl)nc(=O)c2ccccc21 here?
Its max response is -1.91%.

For Cc1cccc(-n2c(C)cc(/C=N/NC(N)=S)c2C)c1, which max response is on record?
Its max response is 9.86%.

With CC(=O)c1ccc(N2CCN(CC(=O)Nc3ccccc3N3CCOCC3)CC2)cc1 as the molecule, how does the max response read?
The max response was -0.941%.

For CC(=O)Nc1ccc(S(=O)(=O)N2CCN(C3CCCCCCC3)CC2)cc1, which max response is on record?
The max response was -5.2%.

Which max response does the source give for O=C(/C=C/c1ccc2c(c1)OCO2)NCc1ccc(F)cc1 here?
Its max response is 9.99%.

With CSc1ccccc1C(=O)Nc1cccc(C(C)=O)c1 as the molecule, how does the max response read?
Its max response is 11.9%.

With Cc1ccc2c(C)c(C(=O)N3CCC(N4CCC(C(=O)NC5CC5)CC4)CC3)oc2c1 as the molecule, how does the max response read?
The max response was 0.384%.

For O=C(Nc1ccc2c(c1)OCO2)C1CC(c2c(F)cccc2Cl)=NO1 (stereo unspecified), which max response is on record?
Its max response is 31.8% (active).

For Cc1cccc(-c2noc(-c3ccc(F)cc3)n2)c1, which max response is on record?
The max response was 70.7% (active).

Which max response does the source give for Cc1cccc2nc(CSc3nc4[nH]ncc4c(=O)n3-c3cccc(Cl)c3)cc(=O)n12 here?
Its max response is 1.41%.

Which max response does the source give for COCCCNC(=O)COc1cc(C)c(Cl)c(C)c1 here?
Its max response is 5.62%.

For COc1ccc(S(=O)(=O)N2CCOC2CNC(=O)C(=O)NCc2ccncc2)cc1OC (stereo unspecified), which max response is on record?
Its max response is -2.13%.

For O=C(Nc1ccccc1)Nc1nc2ccccc2s1, which max response is on record?
The max response was 37.9% (active).

Which max response does the source give for CC(C)CC(=O)N1CCN(Cc2ccccc2Br)CC1 here?
Its max response is -2%.

With Cc1ccc(SCC(=O)Nc2ncc(C)s2)cc1 as the molecule, how does the max response read?
The max response was 25% (active).

Which max response does the source give for Cc1noc(C)c1CSc1nc2cc(S(=O)(=O)N3CCOCC3)ccc2o1 here?
Its max response is -1.38%.

With COc1cccc(CN2CCN(Cc3ccc4cccc(F)c4n3)CC2CCO)c1 (stereo unspecified) as the molecule, how does the max response read?
The max response was -3.47%.

For O=C(Nc1cccc2ccccc12)N1CCC2(CC1)OCCO2, which max response is on record?
The max response was 22.3% (active).

With COc1ccc(Cl)cc1C(=O)NCc1cn(C)nc1C as the molecule, how does the max response read?
The max response was -4.09%.

For COc1cc2c(cc1OC)C(C(=O)Nc1cc(C)c(OC)c(C)c1)CC(=O)N2 (stereo unspecified), which max response is on record?
Its max response is -2.52%.

With CCc1ccc(-c2nnn(Cc3nn[nH]n3)n2)cc1 as the molecule, how does the max response read?
Its max response is -4.49%.

Which max response does the source give for CCOC(=O)c1ccc(NC2Nc3cc(C)nn3S2)cc1 (stereo unspecified) here?
The max response was 5.82%.

For CC1CCC(NC(=O)c2ccc(N3CCCC3=O)cc2)CC1 (stereo unspecified), which max response is on record?
Its max response is 40.8% (active).
